These results are taken from the OligoGym collection.
Further: reference of the scale not given here.

The target in the first experiment is HDHD2. In words: pooled miR-30 sensor sort-seq; sequence = guide strand. As to conditions: shRNA.
TTTCTCAACCTTTCTAACAGGT: the sensor-assay potency score (higher = more potent) was determined as 0.329.

In the case of TAAACTTCTGGCTGCAGTCAGA, the sensor-assay potency score (higher = more potent) is -0.973.

In the case of TTCCTTTGAAATCAGGTAGTGC, the sensor-assay potency score (higher = more potent) is -0.746. The same measure, in the same setting: next, TTTGAAATCAGGTAGTGCCCGA: -0.154; TTCCGCTCTAGTAAACTTCTGG: 0.0507. On to TAACCTTTTAAGAGCTTCCTGT, for which the sensor-assay potency score (higher = more potent) is -0.227. Same read-out and setting: next, TCAACTAGCAGCATGGGTCTGA: 0.908.

TTTCTTCATCTGATGCTCGATA: the sensor-assay potency score (higher = more potent) was -0.755.

A further experiment concerns the target HEATR8. Described as above. To be noted: shRNA.
For TTGGCGGTCTTCTCAGACCTGC, the sensor-assay potency score (higher = more potent) is -0.945.

TTCAGGTTCAGCTTGGAGGTGT registered a sensor-assay potency score (higher = more potent) of 0.381. Same read-out and setting: next, TTGGTCTCTTCCTTATCTCTGG: -0.426; TACCACTCCAGCACCGAGCTGA: -0.0285; TTCTTTATCATGGTCTTCTTTT: -1.04. Regarding TAACAGGGTCTTCACACACTTC, the sensor-assay potency score (higher = more potent) is -1.46. Same read-out and setting: next, TAACACACCCATGAGTTCCCGT: -0.71; AACATGACTGAGCACTTCCGGA: -0.961; TTGAACTTGTGCTCCAGGTGGT: 0.565. Same read-out and setting: next, TTCAACACAGAGACATTGGTGT: 0.958. Still for that read-out and setting: next, TTCACCACTTTCACCACCCAGC: -0.301. The sequence TTGAGTGATGGTCACGCTCAAA had a sensor-assay potency score (higher = more potent) of -1.7.

For a further experiment, the target named is HECTD1. The experiment is described as above. As to conditions: shRNA.
Sequence TGCATCAGTAGCATCAACCTTG came in with a sensor-assay potency score (higher = more potent) of 0.0486. TTAACTTTCGAATTAACGCAAC gave a sensor-assay potency score (higher = more potent) of -1.04.

As for TAGCACATAATCATCATCCCAT, the sensor-assay potency score (higher = more potent) was determined as 0.659. In turn, TTAATTGTTCACACCAGTCTGG yielded a sensor-assay potency score (higher = more potent) of -0.677. With TTGACTACAATCTTGTTTCATA, the sensor-assay potency score (higher = more potent) is -0.725. As for TAGAGTTGAACAACCAGTGGTA, the sensor-assay potency score (higher = more potent) is 0.312.

On to TAAGAGGTCGTTGTGAAGCTGC, for which the sensor-assay potency score (higher = more potent) was -0.0408. TCGAATACAATCTATAAGCTGC gave a sensor-assay potency score (higher = more potent) of 0.194. On the same count and under the same terms, next, TTTACTTCGAATACAATCTATA: -1.13; TAAGTCCTCATCATCATCGAGC: -0.93; TTGCGTACAACCGTGAGCCTGG: 0.726.

In the next experiment the target is HEPH. The description is as above. To be noted: shRNA.
TTGCGTCGTAGCTTTCTCTGTC showed a sensor-assay potency score (higher = more potent) of 0.593. As to TACAGCTTTCTTGTATCTGGAA, the sensor-assay potency score (higher = more potent) was -0.122.

Sequence TATGTCACTGTCCAGAGGCTGG showed a sensor-assay potency score (higher = more potent) of -1.3. Still for that read-out and setting: next, AATGTAACCATAACTGTCCTTC: -0.181; TTTCTGTGCACACATGTTCAGC: -0.645; TAGTAGATTCTAGCACTCCATG: -1.17. For the sequence TATCCTCTGAAAGCAGTCGGAA, the sensor-assay potency score (higher = more potent) was -1.21. In turn, TTGTCAGACTTTAAGAAGCTGG returned a sensor-assay potency score (higher = more potent) of -0.791. Take TAGATGGTCTTCTTGTAGGTTC: the sensor-assay potency score (higher = more potent) was -0.407.
